# KDM5B inh: inhibitors of human KDM5B histone demethylase; AID 1347165; KDM5B demethylase, FDH-coupled NADH fluorescence (FDH is formaldehyde dehydrogenase); 220,000 compounds, 2.6% hits; Potency, µM (doses to about 57.7 µM), most hits filed as inhibitors; active = well fitted inhibition curve with a large enough effect; also: 0% is about no effect; nearly all actives have a fitted effect of over 70% in size
#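 qHTS format, multiple compound concentrations. Buffer 50 mM HEPES pH 7.5/0.01% Tween-20; 200 nM KDM5BΔAP final; 10 min compound preincubation; substrate-mix levels 12.5 µM peptide, 25 µM α-KG, 0.25 mM NAD⁺; 30 min RT; ΔRFU.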
# Numbers without * were called inactive; i = inactive. Many of the other results were omitted from the sample, so hits are more common in it than they were. Potency is read from the fitted curve at half-maximal effect.
SMILES,KDM5B inh
CCOc1cccc(CN2CCC3(CC2)CC(CC(=O)N2CCCC2)CCO3)c1 (stereo not given),i
CC(C)C(=O)N1CCN(C(=O)Cn2cnc3sccc3c2=O)CC1,i
COc1cc(Nc2nc3ccccc3nc2C(=O)OC(C)C)cc(OC)c1,i
CC(C)(C)c1csc(NC(=O)C2CC(=O)N(Cc3ccco3)C2)n1 (stereo not given),i
Cc1ccc(NC(=O)c2oc3ccccc3c2NC(=O)c2cc(=O)c3ccccc3o2)cc1,i
COc1ccc(-c2noc([C@@H]3CCCN3Cc3ccccc3OC)n2)cn1,i
CC(NC(=O)CCCc1nc2ccccc2o1)c1ccccc1 (stereo not given),i
COCCNC(=O)C(C)N1C(=O)COc2ccc(C(=O)COc3ccc(C)c(C)c3)cc21 (stereo not given),i
CN(C(=O)c1ccc(I)cc1)C1CCCCC1,i
O=C(CSc1cnc2cc(S(=O)(=O)N3CCCCC3)ccc2n1)Nc1ccc(Cl)cc1,i
Cc1ccc(SCc2ccc(C(=O)Nc3cc(C)ccc3C)cc2)cc1,i
COc1ncccc1CNC(=O)Cc1ccccc1Cl,i
Cc1ccc(C(=O)N2CC(CO)C3(CCNCC3)C2)c(C)c1 (stereo not given),i
O=C1[C@H]2CN(Cc3cc(Cl)ccc3F)C[C@H]2C(=O)N1CCN1CCc2ccccc2C1,i
O=C(NCC1CNCCOC1)c1ccc2nc(-c3ccc(F)cc3)cn2c1 (stereo not given),28.2µM*
Cc1cccc(C(=O)NC2CCN(c3cc(-c4ccccc4)[nH]n3)CC2)c1,i
CCNc1c(NC(=O)Cc2ccc(F)cc2)c(=O)oc2ccccc12,i
CC(=O)N1C[C@@H]2CCCN3CCC[C@@H]([C@H]23)[C@H]1CCCC(=O)N(C)C,20µM*
O=c1cc(N2CCOCC2)oc2c(-c3cccc(F)c3)nccc12,39.8µM*
CCC(=O)Nc1ccc(C(C)NCc2cccs2)cc1 (stereo not given),i
CC(=O)Nc1c(-c2ccccc2)c(C)nn1-c1ccc(C(=O)NCc2ccccn2)cc1,i
COc1ccc(C(=O)Nc2ccc3oc(-c4ccccc4C)nc3c2)cc1,i
CNC(=O)CCn1ncc2cc(OCc3ccccc3-c3cc(F)ccc3OC)ccc21,i
CN1CCC2(Cc3ccccc3CN(C(=O)Cc3cccc(Cl)c3)C2)C1 (stereo not given),i
CSc1ccc(C(C)NC(=O)Cc2ccccc2C)cc1 (stereo not given),i
SMILES,KDM5B inh
CCn1ccc2sc(C)c(C(=O)NCCC(C)C)c2c1=O,i
COCCn1cnnc1SC(C)C(=O)c1cccc(Cl)c1 (stereo not given),i
Cc1ccc(S(N)(=O)=O)cc1C(=O)N[C@H](c1cnn(C)c1)C1CC(O)C1 (stereo not given in full),i
CCc1nccc(CN2CCC(c3nn(C)c(=O)n3CC)CC2)n1,15.8µM*
c1coc(-c2nc3n(n2)C2(CCCCC2)[C@@H]2CCCC[C@@H]2N3)c1,i
COc1ccccc1-c1[nH]nc2ncc(-c3cccc(O)c3)nc12,35.5µM*
COC(=O)c1ccc(C2C(c3ccc(C)cc3)=C(O)C(=O)N2CCc2ccc(OC)c(OC)c2)cc1 (stereo not given),i
O=C(Cc1c[nH]c2ncc(-c3ccccc3)cc12)N1CC[S+](=O)([O-])CC1,35.5µM*
COc1cc(F)ccc1-c1nc(N2CCOCC2)cc2c1CN(CC1CC1)C2=O,35.5µM*
Cc1cn2nc(C(=O)NCc3cc(F)cc(F)c3)cc2c(N(C)Cc2ccccc2)n1,20µM*
Cc1cccc(C(=O)N2CCN(CCNC(=O)C(=O)Nc3ccccc3)CC2)c1,i
Cc1cc2cc(-c3c(C)noc3C)nc(N(C)CCN(C)C)c2o1,i
CCCC1Cc2c(sc3nc(SCC(=O)c4ccccc4)nc(N)c23)CO1 (stereo not given),i
COc1ccc(C(CC(=O)N2CCCC2)c2ccccc2)cc1 (stereo not given),i
CN1C[C@H](C(=O)Nc2ccccc2)C[C@H]1c1cccc(C(F)(F)F)c1,i
Cc1cnc(C(=O)NC2C[C@H]3CC[C@@H](C2)N3C(=O)CCc2ccccc2)cn1 (stereo not given in full),i
O=C(O)C[C@@H]1CCN(S(=O)(=O)c2ccc(F)cc2)C[C@@H]1CC1=NCCc2cc(F)ccc21,20µM*
COc1ccc(N2C(=O)CN(C3CCCCC3)[C@H]3CS(=O)(=O)C[C@H]32)cc1,i
O=C(c1ccc(C(F)(F)F)cc1)N1CCCN(c2nc3ncccc3o2)CC1,i
O=C(CC1CCCN(c2cnn(CC3CC3)c(=O)c2)C1)NCCN1CCCC1 (stereo not given),i
Cc1occc1-c1nc2ncccc2[nH]1,31.6µM*
O=C(NC[C@H]1O[C@@H](CO)[C@@H](O)[C@H]1N1CCN(c2ccccn2)CC1)Nc1ccccc1,i

# Screening data (PubChem BioAssay)
